Test results: PubChem BioAssay (NCI)
About 83,000 compounds went through this panel and 20% of them were active in at least one assay; those are over-represented in the sample as a whole.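 Assay: single dose, 48 h. Readout: percent growth (0 = no net growth; negative = cell death). Active: <10.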 Unmarked numbers belong to inactive results. The source made the active and inactive calls.

These molecules were tested on MDA-MB-435 melanoma (assay: NCI-60 one-dose screen, 48 h (100 = growth as untreated, 0 = no growth, -100 = all killed)). Settings: 10 µM unless noted.

Row | Compound | growth
1 | C#CCOc1cccc(Nc2ncnc3c(NC(=O)C=C)cccc23)c1 | 2.2% (active)
2 | COc1cc(CNS(=O)(=O)c2ccc(C)cc2)ccc1OCc1cn(-c2ccc(F)cc2)nn1 | 94.4%
3 | CCc1ccc(C(=O)/C=C/C23c4ccccc4C(c4ccccc42)C2C(=O)NC(=O)C23)cc1 (stereo not given) | -46.6% (active)
4 | Nc1ncnc2c1N=C(c1ccc(Cl)cc1)CC(c1ccc3c(c1)OCO3)N2 (stereo not given) | 101%
5 | Cc1ccc(S(=O)(=O)N2CCCC2CO)cc1 (stereo not given) | 111%
6 | CC(=O)Nc1nc2ccc(NS(=O)(=O)c3cccc4c(N(C)C)cccc34)cc2[nH]1 | -28.6% (active)
7 | COC(C(=O)[C@@H](O)[C@@H](C)O)[C@@H]1Cc2cc3cc(O[C@H]4C[C@@H](O[C@H]5C[C@@H](O)[C@H](O)C(C)O5)[C@H](O)C(C)O4)c(C)c(O)c3c(O)c2C(=O)[C@H]1O[C@H]1C[C@@H](O[C@H]2C[C@@H](O[C@H]3C[C@@H](O)[C@H](OC)C(C)O3)[C@@H](O)C(C)O2)[C@H](O)C(C)O1 (stereo not given in full) | -54.2% (active)
8 | Cc1nn(-c2ccccc2)c(Oc2ccccn2)c1-c1nc2ccccc2s1 | 103%
9 | CC(C)(C)n1cc(-c2ccnc(NCCNS(=O)(=O)c3cccc4ccccc34)c2)c(-c2cccc(F)c2)n1 | -31.8% (active)

What follows are molecules tested on SW-620 colon in the same assay as above. Settings: 10 µM unless noted.

Row | Compound | growth
10 | Cc1cccc2c1NC(=O)C2(c1ccc(O)cc1)c1ccc(O)cc1 | 103%
11 | Cc1ccc(Cl)cc1Nc1nc(C(F)(F)F)ccc1C(=O)N/N=C/c1cccnc1 | 22.7%
12 | C=CCc1c2c(c(OC)c3ccoc13)C(=O)/C(=C/c1ccccc1OC)O2 | 47.2%
13 | COC(=O)c1cc(-c2ccc(S(C)(=O)=O)cc2)[nH]c1N/N=C/c1c(Cl)cccc1Cl | 15%
14 | Cn1cc(-c2csc(-c3c[nH]c4ccc(Br)cc34)n2)c2cnccc21 | -82.6% (active)
15 | O=C(N/N=C/c1ccc(F)cc1)c1ccc(C(F)(F)F)nc1Nc1cccc(C(F)(F)F)c1 | 5.48% (active)
16 | N#Cc1c(N)nnn1Cc1cc(=O)oc2c1ccc1ccccc12 | 97.7%
17 | CN(CCOc1ccc(C#N)cc1)CCOc1ccc(C#N)cc1 | 57.8%
18 | CCOc1nc(-c2ccccc2)cc2c(O)c(C(=O)NN)[nH]c(=O)c12 | 97.4%
19 | COC(=O)c1c2c(c(C)[n+]([O-])c1C)C(=O)C=C(NCc1ccc(OC)cc1)C2=O | 0.249% (active)
20 | CCCCN1C(=O)/C(=c2\sc3n(c2=O)C2C(NN=3)N(CC)C(=O)N2CC)c2ccccc21 (stereo not given) | 28.3%
21 | Nc1ncnc2c1N=C(c1ccc3c(c1)OCO3)CC(c1ccc([N+](=O)[O-])cc1)N2 (stereo not given) | 81.5%
22 | COC(=O)c1c2c(c(C)[n+]([O-])c1C)C(=O)C=C(NCc1ccc(Br)cc1)C2=O | -17.2% (active)
23 | COc1ccc(C(=S)N2CCN(c3ccccc3Cl)CC2)cc1OC | 106%
24 | CCOC(=O)c1nc(Nc2ccc(NC(=O)Nc3ccc(F)cc3)cc2)c2ccccc2n1 | 96.9%
25 | CC(C)n1cnc2c(=S)nc[nH]c21 | 103%
26 | COc1cc(-c2cc(-c3ccc(N(C)C)cc3)nc(N3CCC(O)CC3)c2C#N)cc(OC)c1OC | 21.1%
27 | O=C(c1ccc(-c2ccccc2)cc1)c1ccc([N+](=O)[O-])cc1 | 101%
28 | O=C(Nc1cccc([N+](=O)[O-])c1)c1cc2ccccc2cc1O | 6.15% (active)
29 | O=C1c2cccc(NCCN=Cc3cc(O)ccc3O)c2C(=O)c2c(NCCN=Cc3cc(O)ccc3O)cccc21 | -68.7% (active)
30 | CN(Cc1ccc(C(F)(F)F)cc1)CC(O)C(=O)Nc1ccc(Cl)cc1 (stereo not given) | -41.5% (active)
31 | O=[N+]([O-])c1ccc(N/N=C(/C(=N/Nc2ccc([N+](=O)[O-])cc2)c2ccccc2)c2ccccc2)cc1 | 47.6%
32 | Cc1c(-n2nnc(-c3nc4ccccc4s3)c2N)c(=O)n(-c2ccccc2)n1C | 106%
33 | Cc1cc(N)c2cc(NC(=O)/C=C\c3ccccc3Cl)ccc2n1 | -91.2% (active)
34 | C=C1C(=O)O[C@H]2[C@H]1CC/C(COC(=O)CCSCCC(=O)OC/C1=C/CC[C@@]3(C)O[C@H]3[C@H]3OC(=O)C(=C)[C@@H]3CC1)=C\CC[C@@]1(C)O[C@@H]21 | -23.5% (active)
35 | COc1cc(CNS(=O)(=O)c2ccc(C)cc2)ccc1OCc1cn(-c2ccc(Br)cc2)nn1 | 99.1%
